# From PubChem BioAssay
# HSF1 activator = HSF-1 activators, primary screen, NIH3T3-HGL cells, MG132 stress, luminescence, single point; NIH3T3-HGL HSF-1 luciferase reporter, 8 h; 100% = twice DMSO control signal; AID 504408, 2011; 300,000 compounds, 1.7% hits; activation, % at 9 µM;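 active = mean replicate activation of at least 50% with a set share of replicates each reaching 50%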;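 also: 0% = median of the neutral control wells and 100% = twice that signal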
# TROY signal inh = inhibitors of TROY-driven NF-kB signaling, primary screen, Q293 LMP1-TROYcd cells, NF-kB luciferase, uHTS; Q293 LMP1-TROYcd NF-kB luciferase reporter, 4 h; inhibition, % at 10 µM; 360,000 compounds, 0.98% hits;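 active = compounds whose plate-normalised and pattern-corrected inhibition of the luciferase reporter signal at the single screening dose is 50% or more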
# TWEAK Fn14 block = inhibitors of TWEAK-Fn14 signaling, primary screen, luciferase reporter cells, uHTS | TWEAK-stimulated Fn14 reporter cells, luciferase luminescence, 8 h | 360,000 compounds, 2% hits | inhibition, % at 10 µM; in the data active = inhibition above about 50%
# LMP1 NFkB inh = EBV LMP1-driven NF-kappaB luciferase reporter inhibitors, primary screen, cell-based, luminescence, single point; LMP1-induced NF-kappaB luciferase reporter cells; inhibition, % at 12.5 µM; 350,000 compounds, 0.69% hits; in the data active = inhibition above about 41%;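 also: 0% = neutral control wells and 100% = reference inhibitor control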
# LGR2 antag = inhibitors of bursicon-induced LGR2 CRE-luciferase signal, primary screen, cell-based, HEK293, CRE-luciferase reporter, bursicon stimulation; bursicon-stimulated, 4 h; inhibition, % at 9.99 µM; 380,000 compounds, 0.35% hits;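 active = drop in luminescence signal, shown as inhibition above about 50% in the replicate tests, limit read from the data, passing the limit was not always enough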;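 also: agonist challenge used bursicon conditioned medium at about half maximal strength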
# HSF1 inh = HSF1 inhibitors in luciferase reporter cells, primary screen, cell-based, NIH3T3, luminescence. NIH3T3-HGL HSE-luciferase, MG132-induced, luminescence 8 h; hits give low values. activity change, negative = inhibition, % at 7.5 µM (by protocol). 300,000 compounds, 0.77% hits;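 active = more than half of replicate wells show activity change below -50%, luminescence cut by over half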;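 also: luciferase reports HSF-1 transcriptional activity via heat shock element; 0% = median of DMSO wells and -100% = zero luminescence signal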
# An asterisk follows results filed as active; u = inconclusive; x = no result shown. Only some compounds are listed: those with a hit (about 3.6% of all), similar ones and a draw of the others.
SMILES,HSF1 activator,TROY signal inh,TWEAK Fn14 block,LMP1 NFkB inh,LGR2 antag,HSF1 inh
CCS(=O)(=O)N1CCc2nc(-c3ccccc3)sc2C1,63*,-33,19,-25,-55,31
CCOC(=O)c1ccc(NC(=S)P(=O)(c2ccccc2)c2ccccc2)cc1,x,-13,71*,19,9,x
Cc1nc2sc3c(NCc4ccco4)ncnc3c2c2c1COC(C)(C)C2,-92,55*,87*,10,x,-89*
Cc1cc(=O)[nH]c(N/N=C/c2c(C)nn(-c3ccccc3)c2C)n1,13,-11,9,9,7,1
C/C=C/c1ccc2c(c1)O[C@@H](CN(C)Cc1ccc(C(=O)O)cc1)[C@@H](C)CN([C@@H](C)CO)S2(=O)=O,x,x,x,x,-3,x
Cc1ccc2c(c1)c(C)c(C)n2CC(O)Cn1nc(C)c(Br)c1C (stereo unspecified),57*,3,17,-2,x,30
CCC(=O)Nc1ccc2c(c1)OC[C@@H](C)N(C(=O)C1CC1)C[C@H](C)[C@H](OC)CN(C)C2=O,x,x,x,x,-15,x
CC(C)NC(=O)Nc1ccc2c(c1)C(=O)N([C@H](C)CO)C[C@@H](C)[C@@H](CN(C)C(=O)CCC(F)(F)F)OCCCC[C@@H](C)O2,x,x,x,x,-13,x
C[C@@H]1CN([C@H](C)CO)C(=O)c2cccc(N(C)C)c2O[C@@H]1CN(C)S(=O)(=O)c1cn(C)cn1,x,x,x,x,2,x
CO[C@@H]1CN(C)C(=O)c2ccc(NC(=O)C3CCC3)cc2OC[C@@H](C)N(Cc2cccnc2)C[C@H]1C,x,x,x,x,17,x
Cc1nn(CC(=O)c2ccccc2Cl)c(C)c1[N+](=O)[O-],-37,57*,52*,-20,-64,-32
COc1cccc(C(=O)Nc2ccc3c(c2)C(=O)N(C)C[C@@H](OC)[C@H](C)CN[C@@H](C)CO3)c1,x,x,x,x,0,x
CC1CC(=O)N(CC(=O)NCc2ccco2)c2ccccc2S1 (stereo unspecified),61*,0,4,5,x,31
CCOC(=O)[C@H]1[C@H]2COc3ccc(OC)cc3[C@@H]2N2C(=O)CN(C)C(=O)[C@@]12C,x,-14,-3,47*,4,x
N#Cc1cnc(Nc2ccc(F)cc2)nc1N,72*,-23,-16,-5,4,31
Clc1ccc(OCc2cn3cccnc3n2)c2ncccc12,29,-58,-6,-7,x,10
Cc1ccccc1-n1c(-c2ccc(Cl)cc2)cnc1SCC(=O)NC1CCS(=O)(=O)C1 (stereo unspecified),70*,20,0,5,18,14
O=C(/C=C/c1ccccc1[N+](=O)[O-])c1ccccc1Br,65*,-12,10,-17,u,43
Cc1ccc(S(=O)(=O)N2CCOCC2)cc1C(=O)NCCN1C(=O)S/C(=C\c2ccccc2Cl)C1=O,33,3,-1,0,29,10
O=C(Nc1ccn(C2CCC(CO)O2)c(=O)n1)c1ccccc1 (stereo unspecified),x,-1,5,x,21,x
COc1ccc(C2CC(C)(c3ccc(OC)cc3)Nc3ccccc3N2)cc1 (stereo unspecified),58*,-25,33,-6,x,38
COc1ccc2nc(NC(=O)C3CCN(S(=O)(=O)c4cccs4)CC3)sc2c1,-46,54*,55*,13,x,-33
CCN(c1ccccc1)S(=O)(=O)c1ccc(NC(=O)c2nc(S(C)(=O)=O)ncc2Cl)cc1,14,70*,88*,2,x,-2
O=C1c2cccc3cccc(c23)C(=O)N1CCN1CCN(CC(O)COCc2ccc(Cl)cc2)CC1 (stereo unspecified),73*,17,-71,-5,-2,40
Cc1ccc(CN(C)C(=O)c2cc(COc3ccc(F)cc3Cl)on2)o1,54*,-71,-9,7,-40,10
SMILES,HSF1 activator,TROY signal inh,TWEAK Fn14 block,LMP1 NFkB inh,LGR2 antag,HSF1 inh
COCCNC(=O)C[C@@H]1CC[C@H]2[C@@H](COc3ccc(NC(=O)c4cc(C)on4)cc3C(=O)N2C)O1,x,x,x,x,9,x
Cc1ccc2c(c1)-c1cc(C)ccc1C2=O,x,-24,64*,-5,-3,x
COc1cccc(N2CCN(C(=O)c3ccc(CS(=O)Cc4ccccc4Cl)o3)CC2)c1 (stereo unspecified),42,13,0,5,4,27
CC(C)(C)N1C(=O)c2ccc(C(=O)Nc3cc(C(=O)O)cc(C(=O)O)c3)cc2C1=O,-15,16,99*,5,23,-6
COc1ccc2c3c(n(C)c2c1)[C@H](CO)N(C(=O)C1CCCC1)CC31CN(C)C1,x,x,x,x,7,x
Cc1c(NC(=O)C(C)N2CC(C)OC(C)C2)c(=O)n(-c2ccccc2)n1C (stereo unspecified),60*,13,0,3,x,16
COc1ccc(CN2C(=O)c3cccnc3C2Nc2cc(Cl)ccc2OC)cc1 (stereo unspecified),49,1,-18,66*,-19,19
CN1CCN(C(=O)C[C@@H]2CC[C@@H]3[C@H](COC[C@@H](O)CN3CC3CCOCC3)O2)CC1,x,x,x,x,-8,x
Cc1noc(C)c1C(=O)N1CCCC(C(=O)c2ccc(Cl)cc2)C1 (stereo unspecified),30,-14,6,-4,16,12
COc1ccc(/C=N/Nc2ncnc3sc4c(c23)CCCC4)cc1OC,7,82*,90*,14,14,-10
CCc1cccc(NC(=O)c2cccc(S(=O)(=O)N3CCN(C)CC3)c2)c1,78*,-4,-4,2,0,33
CO[C@@H]1CN(C)C(=O)c2cc(NC(=O)CC(F)(F)F)ccc2OC[C@H](C)N(C(=O)C2CCOCC2)C[C@H]1C,x,x,x,x,-5,x
Cc1ccc(S(=O)(=O)Nc2ccc3c(c2)C(=O)N([C@@H](C)CO)C[C@@H](C)[C@H](CN(C)C(=O)Nc2ccccc2)OCCCC[C@@H](C)O3)cc1,x,x,x,x,5,x
CCOc1ccc(S(=O)(=O)NCc2cccs2)cc1,-15,-27,-13,5,x,-2
COc1ccc(CNC(=O)COC(=O)[C@@H]2CCCN2C(=O)c2cccs2)cc1,x,1,16,45*,-6,x
CCOC(=S)SCC(=O)Nc1nccs1,115*,1,21,2,10,84
Cc1ccc2nc(NC(=O)C3CCN(S(=O)(=O)c4cccc5nsnc45)CC3)sc2c1,12,42,92*,14,27,-7
C[C@@H]1Cc2c(O)c(O)cc(O)c2C(=O)O1,-9,3,-4,-3,x,-1
O=Cc1c(-c2ccc(Cl)cc2)oc2ccc(O)cc12,-57,-45,17,x,-98,-55*
CSc1ccc(/C=C/C(=O)Nc2ccccc2)cc1,x,42,72*,0,77*,x
COc1ccc2[nH]c(=O)c(CN(C(=O)C(C)C)c3ccccc3OC)cc2c1,1,17,-12,2,-3,12
O=C(CC1C=Cc2ccccc2N1C(=O)c1ccccc1)c1ccccc1 (stereo unspecified),71*,2,7,-7,5,24
